Screens: PubChem, Broad Institute
The list is not random: actives were taken first. Their share in the collection is about 6.8%.
C_diff_HTS: C. difficile growth inhibitors, primary screen, HTS; Clostridium difficile clinical isolate growth, OD600, 24 h; active compounds read low; 0.25% of 86,000 active; growth activity, negative = inhibition, % at 16 µg/mL (by protocol);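 active = mean growth activity at or below -80% and every replicate also at or below -80%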
Pf_Dd2_inh: P. falciparum Dd2 growth inhibitors, primary screen, SYBR Green fluorescence, single dose replicates. 72 h; active compounds read low. activity change, % at 10 µM. 2.3% of 94,000 active; in the data active = activity change below about -80%
T_cruzi_growth-1: T. cruzi intracellular proliferation inhibitors, primary screen, cell-based, beta-gal Tulahuen parasites, NIH3T3 host, luminescence. T. cruzi beta-gal in NIH3T3, GalScreen luminescence, 90 h. inhibition, % at 8.34 µM. 5.9% of 77,000 active;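 active = mean inhibition above about 93%, with at least 55% of replicates each passing it, limit read from the data, passing the limit was not always enough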
T_cruzi_growth-2: T. cruzi intracellular proliferation inhibitors, confirmation, cell-based, NIH3T3 host, beta-gal parasite, luminescence, cherry-pick; shares compounds with T_cruzi_growth-1; T. cruzi beta-gal in NIH3T3, GalScreen luminescence, 90 h; inhibition, % at 8.35 µM; 72% of 5,600 active; AID 651739, 2012;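 active = mean replicate inhibition above about 95% and at least 55% of replicates individually reaching it, limit read from the data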
T_cruzi_growth-3: inhibitors of intracellular T. cruzi replication, confirmation, NIH3T3 host cells, beta-gal parasites, cherry-pick, set 2; AID 651740, 2012; T. cruzi beta-gal in NIH3T3, GalScreen luminescence, 90 h; inhibition, % at 2.09 µM; shares compounds with T_cruzi_growth-1; 21% of 5,600 active;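 active = mean inhibition above about 95%, with at least 55% of replicates also reaching it, limit read from the data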
NIH3T3_tox: cytotoxicity in mouse NIH/3T3 fibroblasts, confirmation, cytotoxicity control for T. cruzi proliferation inhibitor project, cell-based, cherry-pick, single point; shares compounds with T_cruzi_growth-1; NIH/3T3 viability, CellTiter-Glo ATP luminescence, 90 h; cytotoxicity (signal decrease), % at 8.35 µM; 14% of 5,600 active;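 active = mean signal decrease across replicates above about 35% based on untreated-well scatter, with enough replicates individually passing, limit read from the data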
NIH3T3_tox_2: NIH/3T3 fibroblast cytotoxicity, confirmation, cytotoxicity control, cell-based, cherry-pick, single point, set 2. NIH/3T3 viability, CellTiter-Glo ATP luminescence, 90 h. shares compounds with T_cruzi_growth-1. inhibition, % at 24.9 µM. 56% of 5,600 active;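 active = mean loss of cell viability signal at or above a set limit, and enough replicates individually reaching it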
Hits are given with their value; i = inactive; ? = inconclusive; nt = no result shown.

SMILES C_diff_HTS Pf_Dd2_inh T_cruzi_growth-1 T_cruzi_growth-2 T_cruzi_growth-3 NIH3T3_tox NIH3T3_tox_2
COC(=O)c1ccc(CN2CC(=O)N3[C@@H](CO)[C@H](c4ccc(Br)cc4)[C@@H]3C2)cc1 i i nt nt nt nt nt
C[C@@H]1CN([C@H](C)CO)C(=O)c2cc(NC(=O)CCC(F)(F)F)ccc2O[C@@H]1CN(C)Cc1ccc(C(=O)Nc2ccccc2N)cc1 nt i i nt nt nt nt
C[C@H](CO)N1C[C@H](C)[C@H](CN(C)C(=O)Nc2cccc3ccccc23)Oc2ccc(NC(=O)Nc3cccc4ccccc34)cc2C1=O i i i nt nt nt nt
CC(C)CC#Cc1ccc2c(c1)O[C@H](CN(C)Cc1ccccc1)[C@H](C)CN([C@H](C)CO)S2(=O)=O i i 104.0 i 108.8 i 105.1
COc1ccccc1C#Cc1cnc2c(c1)C(=O)N([C@@H](C)CO)C[C@H](C)[C@@H](CN(C)C)O2 i i i nt nt nt nt
C[C@H]1CCCCO[C@@H](CN(C)S(=O)(=O)c2ccccc2)[C@@H](C)CN([C@@H](C)CO)C(=O)c2cc(NC(=O)Nc3ccc(C(F)(F)F)cc3)ccc2O1 i -83 100 100 113 i i
C[C@@H]1CN([C@H](C)CO)S(=O)(=O)c2ccc(-c3cncnc3)cc2O[C@@H]1CN(C)Cc1ccncc1 i i i nt nt nt nt
CC(C)CC#Cc1ccc2c(c1)O[C@H](CN(C)Cc1ccccc1)[C@@H](C)CN([C@@H](C)CO)S2(=O)=O i i 123.5 100.0 114.3 i 103.8
COc1ccc(NC(=O)Nc2ccc3c(c2)[C@@H]2C[C@@H](CC(=O)NCCc4ccccc4)O[C@@H](CO)[C@@H]2O3)cc1 i i 179.2 110.9 104.8 i i
C[C@@H]1CN([C@H](C)CO)C(=O)c2cc(NC(=O)CCCCCC(=O)Nc3ccccc3N)ccc2O[C@H]1CN(C)Cc1ccc(-c2ccccc2)cc1 i i nt nt nt nt nt
C[C@@H]1CN([C@@H](C)CO)C(=O)c2cc(/C=C/c3ccccc3)cnc2O[C@@H]1CN(C)Cc1ccc2c(c1)OCO2 i i 104 103 i i 104
CO[C@H](CN(C)C(=O)C1CCOCC1)[C@@H](C)CN(C(=O)Nc1ccc(C(F)(F)F)cc1)[C@H](C)CO nt i i nt nt nt nt
COc1ccc(NC(=O)Nc2ccc3c(c2)C(=O)N([C@@H](C)CO)C[C@H](C)[C@@H](CN(C)S(=O)(=O)c2ccc(F)cc2)OCCCC[C@H](C)O3)cc1 i i i nt nt nt nt
O=C(C[C@@H]1C=C[C@H](NC(=O)Nc2ccc(F)cc2)[C@H](CO)O1)NCc1cccc(F)c1 i nt nt nt nt nt nt
Cc1ccc(S(=O)(=O)N2C[C@@H](O)COC[C@H]3O[C@@H](CC(=O)N[C@H]4CCN(Cc5ccccc5)C4)CC[C@@H]32)cc1 nt i 98.9 106.0 i i i
Cc1ccc(S(=O)(=O)N(C)C[C@@H]2Oc3ccc(NC(=O)CCC(F)(F)F)cc3CC(=O)N([C@@H](C)CO)C[C@H]2C)cc1 i i i nt nt nt nt
CC(C)CC#Cc1ccc2c(c1)O[C@H](CN(C)Cc1cncnc1)[C@@H](C)CN([C@@H](C)CO)S2(=O)=O i i 111 101 101 ? 98
O=C(c1ccc(F)cc1)N1CCCCN2[C@H](CO)[C@@H](c3ccc(C#CC4(O)CCCC4)cc3)[C@H]2C1 i i 100 i i i i
COc1ccc(S(=O)(=O)Nc2ccc3c(c2)C(=O)N([C@@H](C)CO)C[C@H](C)[C@@H](CN(C)C(=O)Nc2ccc(F)cc2)O3)cc1 i i i nt nt nt nt
CN1c2ccc(-c3cccc(F)c3)cc2[C@H]2[C@H](CCN2C(=O)Cc2cccnc2)[C@@H]1CO i i i nt nt nt nt
COc1ccc(NC(=O)Nc2cccc3c2O[C@H](CN(C)C(=O)Nc2ccc(F)cc2)[C@H](C)CN([C@@H](C)CO)C3=O)cc1 i i nt nt nt nt nt
CCCC#Cc1ccc2c(c1)O[C@@H](CN(C)C(=O)c1ccncc1)[C@H](C)CN([C@@H](C)CO)S2(=O)=O i i i nt nt nt nt
